From the OligoGym collection

Molecular target: COPS8
Assay: pooled miR-30 sensor sort-seq; sequence = guide strand
Conditions: shRNA
Also: reference of the scale not given here.

Sequence	sensor-assay potency score (higher = more potent)
TTGCAGATTTTATAGCAGGTGG	-0.905
ATTCTTTGTCCTACTGACCAAA	-1.48
TAGAAGCTGACCATACACTGGG	0.625
TTGATGGTTGTATAGATCCCAG	-1.45
TTTTTGAAACTAAAGGCGCTTT	-0.00727
TTCTTTTCCAAAGATATCTTGC	-0.431
TATTTTATCACATAGTAAGGAA	-0.329
TTTCTGGGCAGAACCATTCTTG	-0.632
TTACATTTCTACGTTTGTCAGT	-0.228
TATGGAGCAAATATAAAGCTAG	-0.121
TTGTTGCATCTCTAAGTGCTTC	-1.16
TTTTCCAAAGATATCTTGCATT	-0.738

Molecular target: COQ3
Assay: as above
Conditions: shRNA

Sequence	sensor-assay potency score (higher = more potent)
TAGGATTTGAACCATATGGTTC	-0.787
TTGAAAACATCAGATATCCAAG	-0.816
TAGAGCATTCCTACCACTGTTT	-0.0231
TTAATGTTCTCATCCACAGGGT	0.284
TTAATCTGTAGAGTCCCACTGA	0.477
TTCTTCACATAAACCGCCGAGG	-1.27
AAACAGGAAAAGATCGTCCTGT	0.479
TACCTGAAACTCTTTATTCTGT	-0.297
TTAGCTTGGAGCTCTTCTGTTT	-0.684
TAACACTTGACAGCAGCACTGT	-0.0361
TATGGTTCTGTATTCATTGAAA	-1.12
TAGTAATGAATAAAGAACCACC	-0.744

Molecular target: COQ9
Assay: as above
Conditions: shRNA

Sequence	sensor-assay potency score (higher = more potent)
TTGGTCTGGTATTAGGAACTGA	-0.609
TTCATTGCATCATTAACCCGGT	0.189
TAGTCCTCCTCCTCCTCGCCGC	-1.01
TTTTCAATCACACAGTTGCAGT	-1.24
TATTAGCTCACTGCCATCCTTC	-0.456
ATCATCACCAGCTCTGTTGTGT	-0.201
TTTCAAAGCTCTTTCAATCTGT	0.272
TTCTGCTCATCTGAAGACCTTA	-0.0401
TCTAGCACACGTGTGAGCCGGG	0.25
TTGTGTTGTAGATGGCAGCCAG	-0.498
TATTAGGAACTGAAGAAGCAGC	-1.33
TCCTCTTCTAGCACACGTGTGA	-0.72

Molecular target: CORIN
Assay: as above
Conditions: shRNA

Sequence	sensor-assay potency score (higher = more potent)
ATTTGTAAGAATAACATCGGAC	-0.147
TTGATTGTCTGAATTTTCCTCT	0.641
TTGAACTTTCATACAATCGTGA	0.765
